The target of test [1] is Sphingosine kinase 1 (Homo sapiens) (UniProt Q9NYA1). The note with it: at 1 µM.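 Also: mean SPHK1 inhibition value reported from the GSK PKIS kinase panel screen.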
In test [2] the target is T1, Sphingosine kinase 2 (Homo sapiens) (UniProt Q9NRA0).
T1 sequence (whole entry): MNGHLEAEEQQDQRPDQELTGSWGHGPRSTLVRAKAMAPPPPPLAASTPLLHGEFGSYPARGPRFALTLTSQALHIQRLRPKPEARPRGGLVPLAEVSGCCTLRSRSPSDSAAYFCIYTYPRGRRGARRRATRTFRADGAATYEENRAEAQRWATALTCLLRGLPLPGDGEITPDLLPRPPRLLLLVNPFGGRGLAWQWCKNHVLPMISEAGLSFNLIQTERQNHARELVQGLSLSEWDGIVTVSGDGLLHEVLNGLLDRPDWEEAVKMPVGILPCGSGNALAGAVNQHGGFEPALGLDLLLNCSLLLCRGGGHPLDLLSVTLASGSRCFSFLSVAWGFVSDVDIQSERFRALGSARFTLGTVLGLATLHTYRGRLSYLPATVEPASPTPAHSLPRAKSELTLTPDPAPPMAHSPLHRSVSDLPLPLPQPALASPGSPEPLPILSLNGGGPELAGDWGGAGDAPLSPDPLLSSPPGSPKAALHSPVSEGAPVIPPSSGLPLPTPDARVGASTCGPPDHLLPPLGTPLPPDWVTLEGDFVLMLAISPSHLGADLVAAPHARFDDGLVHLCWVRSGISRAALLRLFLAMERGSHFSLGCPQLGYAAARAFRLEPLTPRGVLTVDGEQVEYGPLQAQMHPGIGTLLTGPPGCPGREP
The note with it: at 0.1 µM.

Test [3] deals with T1, Sphingosine kinase 2 (Homo sapiens). The note with it: at 1 µM.
Test [4] concerns the target Casein kinase II subunit alpha (Homo sapiens) (UniProt P68400). The note with it: at 0.1 µM.
For test [5] the target is unchanged. The note with it: at 1 µM.
The target of test [6] is T2, Inhibitor of nuclear factor kappa-B kinase subunit alpha (Homo sapiens) (UniProt O15111).
T2 sequence (whole entry): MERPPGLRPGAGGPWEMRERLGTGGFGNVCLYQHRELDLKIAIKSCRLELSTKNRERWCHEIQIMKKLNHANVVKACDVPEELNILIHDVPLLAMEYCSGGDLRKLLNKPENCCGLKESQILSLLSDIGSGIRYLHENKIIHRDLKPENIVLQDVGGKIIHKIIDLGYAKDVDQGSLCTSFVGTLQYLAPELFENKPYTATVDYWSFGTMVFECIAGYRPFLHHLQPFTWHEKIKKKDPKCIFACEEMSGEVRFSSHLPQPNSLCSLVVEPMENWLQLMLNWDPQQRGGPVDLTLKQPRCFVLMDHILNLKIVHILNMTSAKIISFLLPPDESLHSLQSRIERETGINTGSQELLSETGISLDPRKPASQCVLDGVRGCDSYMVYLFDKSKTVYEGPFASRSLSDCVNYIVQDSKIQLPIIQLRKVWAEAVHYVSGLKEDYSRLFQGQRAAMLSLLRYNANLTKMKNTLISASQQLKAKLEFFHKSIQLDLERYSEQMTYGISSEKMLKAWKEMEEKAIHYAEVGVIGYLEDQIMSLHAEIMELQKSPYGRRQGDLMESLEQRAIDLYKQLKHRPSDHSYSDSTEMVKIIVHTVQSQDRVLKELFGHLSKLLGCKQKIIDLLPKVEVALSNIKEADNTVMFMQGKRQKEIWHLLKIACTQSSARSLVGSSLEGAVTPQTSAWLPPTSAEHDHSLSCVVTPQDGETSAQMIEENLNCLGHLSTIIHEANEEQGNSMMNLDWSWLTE
The note with it: at 0.1 µM.

The target in test [7] is T2, Inhibitor of nuclear factor kappa-B kinase subunit alpha (Homo sapiens). The note with it: at 1 µM.
For test [8], the target named is T3, Inhibitor of nuclear factor kappa-B kinase subunit beta (Homo sapiens) (UniProt O14920).
T3 sequence (whole entry): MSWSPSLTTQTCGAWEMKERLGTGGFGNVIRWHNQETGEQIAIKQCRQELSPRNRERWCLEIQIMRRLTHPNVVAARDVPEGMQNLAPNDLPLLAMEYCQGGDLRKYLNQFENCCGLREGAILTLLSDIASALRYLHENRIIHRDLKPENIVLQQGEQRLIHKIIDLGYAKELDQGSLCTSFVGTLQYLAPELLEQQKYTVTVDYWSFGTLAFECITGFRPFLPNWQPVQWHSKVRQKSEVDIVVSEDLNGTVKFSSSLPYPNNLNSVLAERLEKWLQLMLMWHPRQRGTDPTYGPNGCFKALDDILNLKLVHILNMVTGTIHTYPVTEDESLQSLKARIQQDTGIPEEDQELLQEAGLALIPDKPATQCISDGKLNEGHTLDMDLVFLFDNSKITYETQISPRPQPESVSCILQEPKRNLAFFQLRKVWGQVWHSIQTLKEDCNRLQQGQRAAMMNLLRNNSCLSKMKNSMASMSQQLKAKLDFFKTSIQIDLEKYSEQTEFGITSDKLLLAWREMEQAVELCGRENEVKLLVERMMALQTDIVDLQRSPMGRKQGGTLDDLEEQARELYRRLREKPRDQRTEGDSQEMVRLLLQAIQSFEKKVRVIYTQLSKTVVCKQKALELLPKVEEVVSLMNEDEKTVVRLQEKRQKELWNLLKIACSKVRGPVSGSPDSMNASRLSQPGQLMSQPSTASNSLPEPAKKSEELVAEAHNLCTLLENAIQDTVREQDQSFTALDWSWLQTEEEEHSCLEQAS
The note with it: at 0.1 µM.

Test [9] addresses T3, Inhibitor of nuclear factor kappa-B kinase subunit beta (Homo sapiens). The note with it: at 1 µM.
Test [10] concerns the target T4, Inhibitor of nuclear factor kappa-B kinase subunit epsilon (Homo sapiens) (UniProt Q14164).
T4 sequence (whole entry): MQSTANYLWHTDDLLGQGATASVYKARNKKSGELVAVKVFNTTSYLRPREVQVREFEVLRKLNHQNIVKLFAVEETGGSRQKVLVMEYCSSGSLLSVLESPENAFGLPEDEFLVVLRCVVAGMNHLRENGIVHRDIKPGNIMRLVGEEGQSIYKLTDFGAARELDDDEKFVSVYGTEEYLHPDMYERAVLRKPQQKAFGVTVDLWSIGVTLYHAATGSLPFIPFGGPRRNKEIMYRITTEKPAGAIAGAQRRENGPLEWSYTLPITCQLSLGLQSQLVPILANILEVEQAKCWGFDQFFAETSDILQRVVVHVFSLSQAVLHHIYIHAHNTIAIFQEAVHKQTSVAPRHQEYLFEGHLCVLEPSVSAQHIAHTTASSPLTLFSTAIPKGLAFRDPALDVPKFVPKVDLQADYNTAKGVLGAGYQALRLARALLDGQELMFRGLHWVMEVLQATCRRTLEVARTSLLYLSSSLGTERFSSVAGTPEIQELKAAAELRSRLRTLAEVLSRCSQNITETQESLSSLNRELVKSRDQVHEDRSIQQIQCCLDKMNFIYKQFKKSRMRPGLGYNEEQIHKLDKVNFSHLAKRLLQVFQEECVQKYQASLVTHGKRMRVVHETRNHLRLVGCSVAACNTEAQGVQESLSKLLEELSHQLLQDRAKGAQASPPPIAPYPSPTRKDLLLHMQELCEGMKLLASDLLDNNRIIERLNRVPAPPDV
The note with it: at 0.1 µM.

The target of test [11] is T4, Inhibitor of nuclear factor kappa-B kinase subunit epsilon (Homo sapiens). The note with it: at 1 µM.
In test [12] the target is T5, Serine/threonine-protein kinase Nek1 (Homo sapiens) (UniProt Q96PY6).
T5 sequence (whole entry): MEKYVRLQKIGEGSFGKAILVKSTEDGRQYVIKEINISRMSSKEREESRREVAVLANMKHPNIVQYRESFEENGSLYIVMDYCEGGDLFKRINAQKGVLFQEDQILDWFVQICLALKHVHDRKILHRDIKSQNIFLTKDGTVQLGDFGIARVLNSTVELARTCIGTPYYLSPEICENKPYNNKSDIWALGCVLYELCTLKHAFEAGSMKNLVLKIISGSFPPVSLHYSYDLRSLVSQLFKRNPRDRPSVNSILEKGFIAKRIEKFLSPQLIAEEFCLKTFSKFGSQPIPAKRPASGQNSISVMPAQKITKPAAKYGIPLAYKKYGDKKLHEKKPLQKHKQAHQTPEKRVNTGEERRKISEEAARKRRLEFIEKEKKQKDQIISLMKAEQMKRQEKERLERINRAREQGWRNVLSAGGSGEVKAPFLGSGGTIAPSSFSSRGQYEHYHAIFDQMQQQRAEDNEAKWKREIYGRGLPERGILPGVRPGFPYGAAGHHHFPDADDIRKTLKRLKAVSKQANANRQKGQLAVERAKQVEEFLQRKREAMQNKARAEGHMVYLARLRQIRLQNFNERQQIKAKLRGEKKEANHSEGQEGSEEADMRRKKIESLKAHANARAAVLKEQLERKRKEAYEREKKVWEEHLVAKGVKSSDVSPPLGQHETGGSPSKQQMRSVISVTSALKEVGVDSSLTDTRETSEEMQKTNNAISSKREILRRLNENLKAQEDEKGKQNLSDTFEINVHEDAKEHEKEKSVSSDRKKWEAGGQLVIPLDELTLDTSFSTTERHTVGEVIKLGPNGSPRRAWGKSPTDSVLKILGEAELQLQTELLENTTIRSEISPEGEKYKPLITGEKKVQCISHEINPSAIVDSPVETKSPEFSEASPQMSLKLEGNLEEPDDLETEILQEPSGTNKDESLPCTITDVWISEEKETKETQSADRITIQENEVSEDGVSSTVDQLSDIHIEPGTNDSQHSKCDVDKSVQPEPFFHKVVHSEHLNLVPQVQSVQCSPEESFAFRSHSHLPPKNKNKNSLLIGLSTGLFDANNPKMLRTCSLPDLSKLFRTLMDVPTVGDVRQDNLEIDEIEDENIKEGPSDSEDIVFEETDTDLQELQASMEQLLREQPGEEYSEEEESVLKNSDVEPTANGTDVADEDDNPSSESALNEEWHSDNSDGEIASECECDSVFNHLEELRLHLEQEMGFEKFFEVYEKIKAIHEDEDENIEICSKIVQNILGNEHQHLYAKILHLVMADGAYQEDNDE
The note with it: at 0.1 µM.

Test [13] addresses T5, Serine/threonine-protein kinase Nek1 (Homo sapiens). The note with it: at 1 µM.
The target in test [14] is T6, Serine/threonine-protein kinase Nek2 (Homo sapiens) (UniProt P51955).
T6 sequence (whole entry): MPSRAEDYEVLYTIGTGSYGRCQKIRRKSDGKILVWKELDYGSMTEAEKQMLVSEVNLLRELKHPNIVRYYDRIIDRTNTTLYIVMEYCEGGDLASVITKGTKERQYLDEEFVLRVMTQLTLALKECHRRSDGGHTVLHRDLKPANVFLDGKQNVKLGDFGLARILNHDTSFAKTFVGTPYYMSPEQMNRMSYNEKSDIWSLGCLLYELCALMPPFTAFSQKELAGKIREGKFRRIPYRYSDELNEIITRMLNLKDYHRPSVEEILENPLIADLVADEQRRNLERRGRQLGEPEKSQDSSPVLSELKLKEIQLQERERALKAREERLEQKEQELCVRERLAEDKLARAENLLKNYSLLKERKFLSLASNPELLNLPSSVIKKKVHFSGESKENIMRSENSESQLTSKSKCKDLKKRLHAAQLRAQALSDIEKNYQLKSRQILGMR
The note with it: at 0.1 µM.

The target of test [15] is T6, Serine/threonine-protein kinase Nek2 (Homo sapiens). The note with it: at 1 µM.
Test [16] has as its target Serine/threonine-protein kinase Nek6 (Homo sapiens) (UniProt Q9HC98). The note with it: at 0.1 µM.
Test [17] shares this target. The note with it: at 1 µM.
Test [18] concerns the target Serine/threonine-protein kinase Nek7 (Homo sapiens) (UniProt Q8TDX7). The note with it: at 0.1 µM.
For test [19] the target is unchanged. The note with it: at 1 µM.
Test [20] deals with T7, Serine/threonine-protein kinase Nek9 (Homo sapiens) (UniProt Q8TD19).
T7 sequence (whole entry): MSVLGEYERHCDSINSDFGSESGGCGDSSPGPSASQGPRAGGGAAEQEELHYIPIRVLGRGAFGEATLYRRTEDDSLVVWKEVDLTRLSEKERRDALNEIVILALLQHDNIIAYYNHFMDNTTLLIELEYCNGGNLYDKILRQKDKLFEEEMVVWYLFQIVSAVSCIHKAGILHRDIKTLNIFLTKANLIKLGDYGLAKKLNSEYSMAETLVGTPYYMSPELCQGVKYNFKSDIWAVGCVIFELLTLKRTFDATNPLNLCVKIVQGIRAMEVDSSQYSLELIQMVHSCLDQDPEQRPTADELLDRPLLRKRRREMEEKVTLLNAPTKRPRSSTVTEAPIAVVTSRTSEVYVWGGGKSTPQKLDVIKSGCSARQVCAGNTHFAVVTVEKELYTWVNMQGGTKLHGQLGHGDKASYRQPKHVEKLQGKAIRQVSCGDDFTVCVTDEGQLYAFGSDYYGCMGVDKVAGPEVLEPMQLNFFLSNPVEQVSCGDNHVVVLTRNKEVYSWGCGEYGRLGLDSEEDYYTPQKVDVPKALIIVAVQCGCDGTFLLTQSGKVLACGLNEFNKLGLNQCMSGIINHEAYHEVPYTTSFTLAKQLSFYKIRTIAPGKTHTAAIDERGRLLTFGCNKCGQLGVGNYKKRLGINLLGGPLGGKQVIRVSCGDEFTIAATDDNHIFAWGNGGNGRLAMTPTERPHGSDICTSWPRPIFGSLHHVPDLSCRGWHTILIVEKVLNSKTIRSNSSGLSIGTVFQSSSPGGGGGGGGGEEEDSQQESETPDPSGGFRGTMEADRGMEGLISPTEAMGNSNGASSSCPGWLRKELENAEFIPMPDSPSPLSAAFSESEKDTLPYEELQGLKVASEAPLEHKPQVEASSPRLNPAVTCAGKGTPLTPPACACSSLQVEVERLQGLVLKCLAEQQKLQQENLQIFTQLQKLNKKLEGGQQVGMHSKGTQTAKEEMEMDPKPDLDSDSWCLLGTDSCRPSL
The note with it: at 0.1 µM.

Casein kinase II subunit alpha (Homo sapiens), sequence (P68400 whole entry, looked up): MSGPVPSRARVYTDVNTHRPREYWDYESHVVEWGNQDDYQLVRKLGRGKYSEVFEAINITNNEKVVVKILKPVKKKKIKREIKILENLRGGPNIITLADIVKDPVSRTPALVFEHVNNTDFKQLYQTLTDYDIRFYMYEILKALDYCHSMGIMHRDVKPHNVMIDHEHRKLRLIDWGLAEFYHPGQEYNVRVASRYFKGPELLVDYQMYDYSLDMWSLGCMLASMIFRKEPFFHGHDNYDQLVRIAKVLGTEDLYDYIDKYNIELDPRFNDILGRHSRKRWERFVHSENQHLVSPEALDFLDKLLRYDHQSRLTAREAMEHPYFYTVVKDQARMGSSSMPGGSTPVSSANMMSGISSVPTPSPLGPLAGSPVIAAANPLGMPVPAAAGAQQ
Serine/threonine-protein kinase Nek7 (Homo sapiens), sequence (Q8TDX7 whole entry, looked up): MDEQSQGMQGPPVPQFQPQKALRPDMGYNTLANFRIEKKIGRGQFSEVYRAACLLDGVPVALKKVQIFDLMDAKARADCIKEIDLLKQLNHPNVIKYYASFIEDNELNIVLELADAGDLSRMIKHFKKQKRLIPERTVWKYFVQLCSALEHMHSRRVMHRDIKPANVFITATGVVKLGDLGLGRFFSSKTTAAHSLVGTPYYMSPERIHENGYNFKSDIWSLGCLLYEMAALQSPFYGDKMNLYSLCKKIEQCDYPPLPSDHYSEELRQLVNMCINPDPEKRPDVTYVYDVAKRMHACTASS
Serine/threonine-protein kinase Nek6 (Homo sapiens), sequence (Q9HC98 whole entry): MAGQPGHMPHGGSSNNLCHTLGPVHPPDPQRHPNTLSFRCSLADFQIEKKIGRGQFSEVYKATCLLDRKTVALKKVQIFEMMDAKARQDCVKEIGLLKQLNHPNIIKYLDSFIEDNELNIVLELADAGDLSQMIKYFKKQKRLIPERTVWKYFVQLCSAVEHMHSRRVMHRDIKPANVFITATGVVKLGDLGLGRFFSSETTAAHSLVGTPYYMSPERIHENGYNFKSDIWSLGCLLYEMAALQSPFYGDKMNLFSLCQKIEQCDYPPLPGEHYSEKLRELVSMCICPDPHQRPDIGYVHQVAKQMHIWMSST
Sphingosine kinase 1 (Homo sapiens), sequence (Q9NYA1 whole entry): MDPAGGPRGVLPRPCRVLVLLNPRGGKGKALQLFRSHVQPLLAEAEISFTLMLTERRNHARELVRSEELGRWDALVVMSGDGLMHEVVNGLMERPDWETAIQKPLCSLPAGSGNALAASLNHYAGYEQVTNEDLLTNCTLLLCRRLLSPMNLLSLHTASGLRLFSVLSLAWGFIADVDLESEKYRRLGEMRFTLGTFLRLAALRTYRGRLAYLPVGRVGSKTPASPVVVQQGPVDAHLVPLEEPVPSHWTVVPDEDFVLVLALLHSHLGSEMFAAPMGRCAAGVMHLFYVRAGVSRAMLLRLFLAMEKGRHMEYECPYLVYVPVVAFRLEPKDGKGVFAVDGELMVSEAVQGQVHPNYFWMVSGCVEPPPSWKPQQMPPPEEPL

For orientation: inhibition means the relative decrease from the control value, in per cent. For `O=C(Nc1ccc(Oc2ccc3[nH]c(NC(=O)c4ccccc4)nc3c2)cc1)Nc1cc(C(F)(F)F)ccc1F`, the inhibition in [1] was 3.13%; in [2], 17.6%; in test [3], -0.1%; in test [4], 2.74%; in test [5], 4.99%; in test [6] it was -5.25%. Further, the inhibition in [7] was -0.85%; in test [8], 4.57%; in test [9], 2.88%; in [10], 3.68%; in test [11], 3.04%; in test [12], 1.92%. For the same compound, the inhibition stood at 2.89% in test [13]; 4.15% in test [14]; 3.11% in [15]; 3.73% in [16]; 1.7% in [17]; 4.29% in [18]. Moreover, the inhibition worked out at 4.36% in test [19] and 9.72% in test [20].

The values above are taken from ChEMBL document CHEMBL1961873, “Compounds: GSK PKIS; Assays: Nanosyn kinase panel” (2012).
